PubChem BioAssay AID720597 (Broad Institute, 2013)
Entries with a potency or affinity are not part of this list. Active and inactive are the calls of the source.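 Rule for the calls: active = fitted half-maximal dose no more than twice the top valid tested dose, for compounds that lower signal; inconclusive = fit invalid, or curve flat with activity between -70 and -30; inactive = potency past limit, curve flat within ±30, or signal increasing.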

These compounds were tested against NAD-dependent protein deacylase sirtuin-5, mitochondrial (Homo sapiens) (UniProt Q9NXA8) (assay: SIRT5 deacylase inhibitors, dose response, biochemical, fluorescence imaging, cherry-pick, set 6 (AID 720597;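 note: lower AMC signal can also come from blocking the trypsin step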)). Conditions: Purified SirT5, succinyl-peptide-AMC/trypsin fluorescence; series mostly up to 15 µM.
Sequence of NAD-dependent protein deacylase sirtuin-5, mitochondrial (Homo sapiens) (Q9NXA8 whole entry, looked up): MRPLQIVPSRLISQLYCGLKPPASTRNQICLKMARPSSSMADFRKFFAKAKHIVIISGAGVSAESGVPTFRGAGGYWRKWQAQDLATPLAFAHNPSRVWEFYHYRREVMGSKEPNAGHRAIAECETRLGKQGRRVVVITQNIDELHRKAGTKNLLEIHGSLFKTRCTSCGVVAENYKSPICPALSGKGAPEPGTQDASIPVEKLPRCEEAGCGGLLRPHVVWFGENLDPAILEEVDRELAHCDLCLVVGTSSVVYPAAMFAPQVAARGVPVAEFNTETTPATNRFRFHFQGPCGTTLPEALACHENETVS

outcome, inactive:
C[C@H](NC(=O)C[C@@H]1CC[C@H]2[C@@H](COC[C@@H](O)CN2C(=O)Nc2cccc(F)c2)O1)c1ccccc1
Cc1ccc(S(=O)(=O)Nc2ccc3c(c2)C(=O)N([C@H](C)CO)C[C@H](C)[C@@H](CN(C)Cc2ccc(C(F)(F)F)cc2)OCCCC[C@H](C)O3)cc1
C[C@H]1CN([C@@H](C)CO)C(=O)c2cc(NC(=O)CCCCCC(=O)Nc3ccccc3N)ccc2O[C@H]1CN(C)Cc1ccc(Cl)c(Cl)c1
C[C@@H]1CCCCO[C@@H](CN(C)Cc2ccc(C(F)(F)F)cc2)[C@@H](C)CN([C@@H](C)CO)C(=O)c2cc(NS(=O)(=O)c3cccs3)ccc2O1
C[C@@H]1CN([C@@H](C)CO)S(=O)(=O)c2ccc(C#Cc3ccc(F)cc3)cc2O[C@H]1CN(C)C(=O)NC1CCCCC1
COc1ccc(S(=O)(=O)N(C)C[C@H]2OCCCC[C@@H](C)Oc3ccc(NS(=O)(=O)c4ccc(Cl)cc4)cc3C(=O)N([C@H](C)CO)C[C@H]2C)cc1
COc1ccccc1S(=O)(=O)N(C)C[C@H]1Oc2cc(C#CCC3CCCC3)ccc2S(=O)(=O)N([C@@H](C)CO)C[C@@H]1C
C[C@@H]1CN([C@H](C)CO)C(=O)c2cccc(NC(=O)CCCCCC(=O)Nc3ccccc3N)c2O[C@H]1CN(C)Cc1ccc(Oc2ccccc2)cc1
COc1ccc(S(=O)(=O)Nc2ccc3c(c2)C(=O)N([C@H](C)CO)C[C@@H](C)[C@H](CN(C)Cc2ccc(C(F)(F)F)cc2)OCCCC[C@H](C)O3)cc1
CN(C)C(=O)c1cccc(-c2ccc([C@@H]3[C@H](CO)N4CCCCN(S(C)(=O)=O)C[C@@H]34)cc2)c1
O=C(C[C@H]1CC[C@H](NC(=O)C2CCC2)[C@H](CO)O1)NCc1ccccc1Cl
C[C@H]1CN([C@@H](C)CO)C(=O)Cc2cc(NC(=O)Nc3ccc(F)cc3)ccc2O[C@H]1CN(C)C
C/C=C/c1ccc([C@@H]2[C@H](CO)N(CC3CC3)C23CN(S(=O)(=O)CC)C3)cc1
CC(=O)N(C)C[C@H]1Oc2ncc(-c3cccc(F)c3)cc2C(=O)N([C@@H](C)CO)C[C@H]1C
COc1ccc(NC(=O)N(C)C[C@@H]2Oc3ccc(NS(=O)(=O)c4ccc(F)cc4)cc3C(=O)N([C@@H](C)CO)C[C@@H]2C)cc1
C[C@H](CO)N1C[C@H](C)[C@@H](CN(C)Cc2ccc(Cl)c(Cl)c2)OCCCC[C@H](C)Oc2ccc(NS(=O)(=O)c3cccs3)cc2C1=O
COc1ccc(NC(=O)Nc2ccc3c(c2)C(=O)N([C@@H](C)CO)C[C@@H](C)[C@H](CN(C)C(=O)Nc2cccc4ccccc24)OCCCC[C@H](C)O3)cc1
COCCOC(=O)N1C(=O)[C@@]2(c3cc(C#CCCO)ccc31)[C@H](c1ccccc1OCCO)N1[C@H](c3ccccc3)[C@H](c3ccccc3)OC(=O)[C@H]1[C@@H]2C(=O)N1CCN(c2ncccn2)CC1
Cc1ccc(-c2ccc3c(c2)O[C@H](CN(C)Cc2cccnc2)[C@H](C)CN([C@H](C)CO)S3(=O)=O)cc1
Cc1cc(C(=O)Nc2cccc3c2O[C@@H](CN(C)Cc2ccc(Oc4ccccc4)cc2)[C@H](C)CN([C@H](C)CO)C3=O)n(C)n1
O=C(CCN1CCCCC1)N[C@H]1CC[C@H](CC(=O)N2CCC(Cc3ccccc3)CC2)O[C@H]1CO
CC(C)CC#Cc1ccc2c(c1)O[C@@H](CN(C)C(=O)C1CCCCC1)[C@@H](C)CN([C@H](C)CO)S2(=O)=O
C[C@@H]1CN([C@@H](C)CO)C(=O)c2cc(NS(=O)(=O)c3ccc(F)cc3)ccc2O[C@@H](C)CCCCO[C@H]1CN(C)Cc1ccc(C(F)(F)F)cc1
COc1ccc(S(=O)(=O)Nc2ccc3c(c2)C(=O)N([C@H](C)CO)C[C@@H](C)[C@@H](CN(C)Cc2ccc(C(F)(F)F)cc2)OCCCC[C@@H](C)O3)cc1
Cn1cnc(CCNC(=O)C[C@@H]2CC[C@@H]3[C@H](COC[C@@H](O)CN3C(=O)Nc3ccc(Cl)cc3)O2)c1
COc1ccc(NC(=O)N(C)C[C@@H]2Oc3ccc(NS(=O)(=O)c4ccc(F)cc4)cc3C(=O)N([C@@H](C)CO)C[C@H]2C)cc1
